STK33 inh: human STK33 kinase inhibition | ADP-Glo luminescence, MBP substrate | inhibition, % at 12.5 µM | 0.44% of 27,000 active | AID 2322; in the data active = inhibition above about 20%
Target sequence (Q9BYT3 whole entry, looked up): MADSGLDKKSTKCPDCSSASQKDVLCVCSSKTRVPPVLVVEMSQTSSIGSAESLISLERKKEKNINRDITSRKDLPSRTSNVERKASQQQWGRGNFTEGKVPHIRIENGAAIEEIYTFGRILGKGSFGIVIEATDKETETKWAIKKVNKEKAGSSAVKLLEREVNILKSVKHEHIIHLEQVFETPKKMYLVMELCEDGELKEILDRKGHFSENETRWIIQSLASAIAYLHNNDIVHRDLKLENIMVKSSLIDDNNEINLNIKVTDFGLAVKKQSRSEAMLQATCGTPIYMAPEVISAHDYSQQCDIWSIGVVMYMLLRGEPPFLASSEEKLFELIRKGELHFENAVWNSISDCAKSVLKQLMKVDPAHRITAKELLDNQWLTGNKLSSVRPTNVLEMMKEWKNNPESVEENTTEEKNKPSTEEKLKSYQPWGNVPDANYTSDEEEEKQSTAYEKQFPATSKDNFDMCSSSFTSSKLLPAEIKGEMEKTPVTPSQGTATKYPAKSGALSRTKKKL
PD-1 reverse act: reversal of PD-1 mediated T-cell inhibition | primary human CD4 T cells, PD-L1 beads, CellTiter-Glo 96 h | activation, % (concentration not given with the values) | 29,000 tested, under 10 active | AID 2316; call rule not given here
NOMO-1 viab: STK33 inhibitor candidate reducing NOMO-1 cell viability; AID 2330; 7.5% of 37,000 active; inhibition, % (concentration not given with the values); NOMO-1 AML viability, CellTiter-Glo luminescence, 72 h; in the data active = inhibition above about 80%
Of the large screens only hits and unclear results are named; the others gave an inactive call. The sample as a whole holds a higher share of hits than the screen did.

CCOC(=O)CSc1nc(-c2ccccc2)c2cc(Cl)ccc2n1	none (no result: PD-1 reverse act)
CNC[C@@H]1OCCCC[C@@H](C)Oc2ccc(NC(=O)C3CCCCC3)cc2C(=O)N([C@H](C)CO)C[C@@H]1C	none
COc1ccc(NC(=O)Nc2cccc3c2O[C@@H](CN(C)Cc2ccc(C(=O)O)cc2)[C@@H](C)CN([C@@H](C)CO)C3=O)cc1	none (no result: STK33 inh)
COC(=O)COc1cccc(NC(=O)c2ccc(C)cc2)c1	NOMO-1 viab 116 (no result: PD-1 reverse act)
CCCCN1C(=O)C(O)(CC(=O)c2ccco2)c2cc(Br)ccc21 (stereo not given)	NOMO-1 viab 113.0 (no result: PD-1 reverse act)
Cc1ccc(S(=O)(=O)Nc2ccc3c(c2)C(=O)N([C@@H](C)CO)C[C@H](C)[C@@H](CN(C)Cc2ccc(-c4ccccc4)cc2)O3)cc1	none (no result: STK33 inh)
C[C@H]1CN([C@@H](C)CO)C(=O)c2cccc(NC(=O)c3nc4ccccc4s3)c2O[C@@H]1CN(C)Cc1ccc(C(F)(F)F)cc1	none (no result: STK33 inh, PD-1 reverse act)
COc1cccc(C(=O)Nc2cccc(OCC(=O)O)c2)c1	none
COc1ccc(-n2c(SCC(=O)Nc3ccc(C)c(Cl)c3)nnc2-c2ccncc2)cc1	none
COc1cccc(/C=C/C(=O)O)c1C(C)C	none (no result: PD-1 reverse act)
Cc1ccc(NC(=O)CN(c2ccc(Cl)c(C(F)(F)F)c2)S(C)(=O)=O)cc1	NOMO-1 viab 91
CCn1c(SCC(=O)Nc2ccc(Br)cc2Cl)nnc1-c1cccc([N+](=O)[O-])c1	none
Cc1ccc2cc3c(nc2c1)N(c1ccc(C(=O)NCc2ccco2)cc1)CC3	NOMO-1 viab 115.7 (no result: STK33 inh)
CCN1C(=O)C(O)(CC(=O)c2ccco2)c2cc(Br)ccc21 (stereo not given)	NOMO-1 viab 122.2
Cc1cc(C(F)(F)F)nc(SCC(=O)Nc2sc3c(c2C#N)CCCC3)n1	none (no result: PD-1 reverse act)
C[C@H](CO)N1C[C@H](C)[C@H](CN(C)Cc2ccc(Oc3ccccc3)cc2)Oc2ccc(NC(=O)Nc3ccc(F)cc3)cc2CC1=O	NOMO-1 viab 98
CCn1c(SCC(=O)N2CCN(c3ccccc3)CC2)nnc1-c1ccccc1O	none
Cc1ccc(SCC(=O)Nc2cccc(Oc3ccc4c(c3)C(=O)NC4=O)c2)cc1	none
COc1cc(CC(CO)C(CO)Cc2cc(OC)c(O)c(-c3cc(CC(CO)C(CO)Cc4ccc(O)c(OC)c4)cc(OC)c3O)c2)ccc1O (stereo not given)	none (no result: PD-1 reverse act, NOMO-1 viab)
CC(C)NC(=O)N(C)C[C@H]1Oc2ccc(NC(=O)Nc3cccc4ccccc34)cc2CC(=O)N([C@@H](C)CO)C[C@@H]1C	none (no result: PD-1 reverse act)
Cc1ccc(S(=O)(=O)Nc2ccc3c(c2)C(=O)N([C@@H](C)CO)C[C@@H](C)[C@@H](CN(C)Cc2ccc(Oc4ccccc4)cc2)O3)cc1	NOMO-1 viab 113 (no result: STK33 inh, PD-1 reverse act)
C[C@@H]1CN([C@H](C)CO)C(=O)c2cccc(NS(=O)(=O)c3ccccc3)c2O[C@@H]1CN(C)S(=O)(=O)c1cccs1	none (no result: STK33 inh)
Cc1ccc(C)c(OCC(O)CN2CCN(CCO)CC2)c1 (stereo not given)	none
Cc1cc(C)c(NC(=O)CSc2nc(-c3ccc(F)cc3)cs2)c(C)c1	NOMO-1 viab inconclusive (no result: PD-1 reverse act)
CCOC(=O)C1CCN(C(=O)N2c3ccccc3Sc3ccccc32)CC1	none (no result: STK33 inh)
C[C@H](CO)N1C[C@H](C)[C@@H](CN(C)Cc2ccc(Oc3ccccc3)cc2)Oc2c(NC(=O)c3cnccn3)cccc2C1=O	NOMO-1 viab 105.6 (no result: STK33 inh)
C[C@@H]1CN([C@@H](C)CO)C(=O)c2cccc(NC(=O)c3cnccn3)c2O[C@@H]1CN(C)C(=O)NC1CCCCC1	none (no result: STK33 inh)
COc1ccc(S(=O)(=O)N(C)C[C@H]2Oc3ccc(NS(=O)(=O)c4cccs4)cc3C(=O)N([C@@H](C)CO)C[C@@H]2C)cc1	none (no result: STK33 inh)
COC(=O)c1ccc(C)c(NC(=O)CN(c2cc(Cl)c(Cl)cc2Cl)S(C)(=O)=O)c1	NOMO-1 viab 96.1 (no result: PD-1 reverse act)
COc1ccc(S(=O)(=O)Nc2ccc3c(c2)CC(=O)N([C@@H](C)CO)C[C@@H](C)[C@@H](CN(C)Cc2ccc(-c4ccccc4)cc2)O3)cc1	none
COc1cc(/C=C/C(=O)O[C@@H]2C[C@@](O)(C(=O)O)C[C@@H](O)[C@@H]2O)ccc1O	none
O=C(CC1(O)C(=O)N(CCc2ccccc2)c2ccc(Br)cc21)c1ccncc1 (stereo not given)	NOMO-1 viab 114.3 (no result: PD-1 reverse act)
COc1cc(O)cc2c1C(=O)OC(C)C2 (stereo not given)	none
O=C(Cc1ccccc1)c1ccc(Br)cc1	none (no result: STK33 inh)
CCc1cccc(C)c1NC(=O)C(C)NS(=O)(=O)c1ccc(C)cc1 (stereo not given)	none (no result: PD-1 reverse act)
Cc1cccc(NC(=O)c2ccc(OC(C)C(=O)Nc3ccccc3C(F)(F)F)cc2)c1C (stereo not given)	NOMO-1 viab 113
C[C@H](CO)N1C[C@H](C)[C@H](CN(C)Cc2ccc(C(F)(F)F)cc2)Oc2c(NC(=O)c3nc4ccccc4s3)cccc2C1=O	NOMO-1 viab 95.6 (no result: STK33 inh)
COc1ccc(NC(=O)N(C)C[C@H]2Oc3c(NC(=O)CCCCCC(=O)Nc4ccccc4N)cccc3C(=O)N([C@@H](C)CO)C[C@H]2C)cc1	none (no result: STK33 inh)
C[C@@H]1CN([C@H](C)CO)C(=O)Cc2cc(NC(=O)CCC(F)(F)F)ccc2O[C@H]1CN(C)C(=O)NC1CCCCC1	none (no result: STK33 inh, PD-1 reverse act)
CCS(=O)(=O)CCSc1nc(C)c(C(=O)Nc2ccccc2)c(-c2ccccc2)c1C#N	none
C[C@H]1CN([C@@H](C)CO)C(=O)c2cc(NC(=O)Nc3ccc(F)cc3)ccc2O[C@@H]1CN(C)S(=O)(=O)c1ccccc1	none (no result: STK33 inh)
C[C@@H]1CN([C@@H](C)CO)C(=O)c2cc(N(C)C)ccc2O[C@@H]1CN(C)Cc1ccc(Cl)c(Cl)c1	none (no result: STK33 inh)
CC(NS(=O)(=O)c1ccc(Cl)cc1)C(=O)Nc1ccccc1C(F)(F)F (stereo not given)	none
C[C@]1(CO)CCC[C@]2(C)C3=C(C[C@@H](O)C12)C(=O)OC3 (stereo not given in full)	none
O=C(COC(=O)C1CC=CCC1C(=O)OCC(=O)c1ccc(Cl)cc1)c1ccc(Cl)cc1 (stereo not given)	none (no result: STK33 inh)
C[C@@H]1CN([C@H](C)CO)C(=O)c2cccc(NC(=O)c3cnccn3)c2O[C@H]1CN(C)Cc1ccc(Oc2ccccc2)cc1	none (no result: STK33 inh)
C[C@H](CO)N1C[C@H](C)[C@@H](CN(C)Cc2ccc(C(F)(F)F)cc2)Oc2c(NC(=O)c3nc4ccccc4s3)cccc2C1=O	NOMO-1 viab 106.1 (no result: STK33 inh)
COc1ccc(S(=O)(=O)Nc2ccc3c(c2)CC(=O)N([C@@H](C)CO)C[C@H](C)[C@@H](CN(C)Cc2ccc(-c4ccccc4)cc2)O3)cc1	NOMO-1 viab 124.9 (no result: PD-1 reverse act)
Cc1ccc(S(=O)(=O)N(C)C[C@@H]2Oc3ccc(NC(=O)Nc4ccc5c(c4)OCO5)cc3CC(=O)N([C@@H](C)CO)C[C@@H]2C)cc1	NOMO-1 viab 108 (no result: PD-1 reverse act)
C[C@@H]1CN([C@H](C)CO)C(=O)Cc2cc(NS(=O)(=O)c3ccccc3)ccc2O[C@@H]1CN(C)C(=O)Nc1ccccc1	none
COC(=O)C(CC#Cc1ccc2c(c1)[C@]1(C(=O)N2)[C@H](c2ccc(OCCO)cc2)N2[C@H](c3ccccc3)[C@H](c3ccccc3)OC(=O)[C@H]2[C@@H]1C(=O)N1CCc2cc(OC)c(OC)cc2C1)C(=O)OC	none (no result: PD-1 reverse act, NOMO-1 viab)
O=C(CNC(=O)c1ccccc1F)NCc1ccco1	none
Cc1ccc(F)cc1S(=O)(=O)N[C@@H]1CCN(Cc2ccc(OCCO)cc2)C1	none (no result: PD-1 reverse act, NOMO-1 viab)

Compound activity deposited in PubChem by Broad Institute.
